# Assay results as given in PubChem BioAssay.
# Values without a mark were called inactive. Calls of active or inactive are those of the source. Cut-off read from the data, not from the text of the source, unless noted: active = inhibition above about 25%; inactive = the rest.
# Key:
# [1] = target: Nuclear receptor coactivator 3 (Homo sapiens) (UniProt Q9Y6Q9); test: NCOA3 GAL4-fusion reporter inhibition – cell-based, luminescence, quadruplicate, confirmation (AID 588792;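 active = mean inhibition over 43.08%, the solvent-only control mean plus 3 SD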;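 note: 0% = DMSO treated cells and 100% = gossypol at 36 µM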); settings: HEK293 GAL4-SRC3 luciferase reporter, at 3.6 µM, active compounds read high
# [2] = tested on: transactivating tegument protein VP16 (Human herpesvirus 1), Gal4-VP16 luciferase reporter; test: repression of VP16-driven luciferase reporter – cell-based, luminescence, high throughput, counter-screen for SRC3 inhibitor project (AID 588794; in the data active = inhibition above about 30%); settings: mammalian cells, at 3.6 µM, active compounds read high
# [3] = target: Nuclear receptor coactivator 1 (Homo sapiens) (UniProt Q15788); test: NCOA1 GAL4-fusion reporter inhibition – cell-based, luminescence, quadruplicate, confirmation (AID 588820;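 active = mean inhibition above 46.68%, the untreated control wells mean plus 3 SD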;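 note: 0% = DMSO wells and 100% = gossypol 36 µM treated wells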); settings: HEK293 GAL4-SRC1 luciferase reporter, at 3.6 µM, active compounds read high
# [4] = repression of VP16-driven luciferase reporter – cell-based, luminescence, high throughput, counter-screen for SRC1 inhibitor project (AID 588824); settings: cell-based VP16 transactivation luciferase luminescence; at 3.6 µM; active compounds read high
# [5] = tested on: transactivating tegument protein VP16 (Human herpesvirus 1); test: compounds suppressing VP16-driven luciferase signal – cell-based, luminescence, single concentration, counter-screen for SRC2 inhibitor project (AID 652007; in the data active = inhibition above about 36%); settings: cell-based VP16 transactivation luciferase reporter, at 8.9 µM, active compounds read high
# [6] = target: Nuclear receptor coactivator 2 (Homo sapiens) (UniProt Q15596); test: inhibition of GAL4-SRC2 driven luciferase expression – cell-based, luminescence, HEK293, triplicate, confirmation (AID 652008;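 active = mean inhibition above 46.5%, the solvent-only control mean plus 3 SD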;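 note: 0% = DMSO-treated cells and 100% = Gossypol at 36 µM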); settings: HEK293 GAL4-SRC2 luciferase reporter, at 8.9 µM, active compounds read high
# Nuclear receptor coactivator 2 (Homo sapiens), sequence (Q15596 whole entry, looked up, the tested form may be a part): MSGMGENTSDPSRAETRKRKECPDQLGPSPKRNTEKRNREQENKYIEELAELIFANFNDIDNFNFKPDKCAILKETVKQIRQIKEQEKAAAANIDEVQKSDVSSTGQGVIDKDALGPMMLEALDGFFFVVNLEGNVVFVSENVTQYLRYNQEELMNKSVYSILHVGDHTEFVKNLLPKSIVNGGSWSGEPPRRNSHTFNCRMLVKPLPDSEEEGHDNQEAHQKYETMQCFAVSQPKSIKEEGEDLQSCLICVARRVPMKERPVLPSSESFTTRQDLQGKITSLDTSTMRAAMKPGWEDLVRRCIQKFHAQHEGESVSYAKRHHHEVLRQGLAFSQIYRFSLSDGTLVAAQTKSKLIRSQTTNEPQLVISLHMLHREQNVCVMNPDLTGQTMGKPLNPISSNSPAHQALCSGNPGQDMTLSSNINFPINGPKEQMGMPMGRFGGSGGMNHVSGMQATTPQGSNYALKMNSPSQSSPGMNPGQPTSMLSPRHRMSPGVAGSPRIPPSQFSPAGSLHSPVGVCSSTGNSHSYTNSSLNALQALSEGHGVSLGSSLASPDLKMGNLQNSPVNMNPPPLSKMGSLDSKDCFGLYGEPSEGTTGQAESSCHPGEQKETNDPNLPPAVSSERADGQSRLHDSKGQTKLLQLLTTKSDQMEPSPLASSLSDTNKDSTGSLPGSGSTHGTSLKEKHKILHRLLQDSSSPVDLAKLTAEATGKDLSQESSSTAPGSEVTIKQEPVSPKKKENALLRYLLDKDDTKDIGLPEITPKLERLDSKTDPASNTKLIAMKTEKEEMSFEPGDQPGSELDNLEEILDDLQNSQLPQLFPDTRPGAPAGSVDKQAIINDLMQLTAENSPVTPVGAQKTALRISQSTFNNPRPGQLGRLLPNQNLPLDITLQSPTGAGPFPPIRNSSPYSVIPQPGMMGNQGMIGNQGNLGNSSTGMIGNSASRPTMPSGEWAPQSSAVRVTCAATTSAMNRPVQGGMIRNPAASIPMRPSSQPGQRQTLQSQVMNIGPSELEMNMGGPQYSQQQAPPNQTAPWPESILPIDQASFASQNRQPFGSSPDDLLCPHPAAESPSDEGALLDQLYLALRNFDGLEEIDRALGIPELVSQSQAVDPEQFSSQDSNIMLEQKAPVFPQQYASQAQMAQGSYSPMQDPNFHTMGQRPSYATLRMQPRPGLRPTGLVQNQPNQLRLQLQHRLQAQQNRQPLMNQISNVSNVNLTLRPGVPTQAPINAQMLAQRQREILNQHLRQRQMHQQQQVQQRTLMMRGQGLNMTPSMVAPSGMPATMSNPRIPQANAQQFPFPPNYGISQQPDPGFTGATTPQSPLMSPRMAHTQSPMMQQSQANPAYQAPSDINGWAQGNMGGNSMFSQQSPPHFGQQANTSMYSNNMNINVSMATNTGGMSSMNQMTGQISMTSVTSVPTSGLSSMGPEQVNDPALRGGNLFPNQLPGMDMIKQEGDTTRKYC
# Nuclear receptor coactivator 1 (Homo sapiens), sequence (Q15788 whole entry, looked up, the tested form may be a part): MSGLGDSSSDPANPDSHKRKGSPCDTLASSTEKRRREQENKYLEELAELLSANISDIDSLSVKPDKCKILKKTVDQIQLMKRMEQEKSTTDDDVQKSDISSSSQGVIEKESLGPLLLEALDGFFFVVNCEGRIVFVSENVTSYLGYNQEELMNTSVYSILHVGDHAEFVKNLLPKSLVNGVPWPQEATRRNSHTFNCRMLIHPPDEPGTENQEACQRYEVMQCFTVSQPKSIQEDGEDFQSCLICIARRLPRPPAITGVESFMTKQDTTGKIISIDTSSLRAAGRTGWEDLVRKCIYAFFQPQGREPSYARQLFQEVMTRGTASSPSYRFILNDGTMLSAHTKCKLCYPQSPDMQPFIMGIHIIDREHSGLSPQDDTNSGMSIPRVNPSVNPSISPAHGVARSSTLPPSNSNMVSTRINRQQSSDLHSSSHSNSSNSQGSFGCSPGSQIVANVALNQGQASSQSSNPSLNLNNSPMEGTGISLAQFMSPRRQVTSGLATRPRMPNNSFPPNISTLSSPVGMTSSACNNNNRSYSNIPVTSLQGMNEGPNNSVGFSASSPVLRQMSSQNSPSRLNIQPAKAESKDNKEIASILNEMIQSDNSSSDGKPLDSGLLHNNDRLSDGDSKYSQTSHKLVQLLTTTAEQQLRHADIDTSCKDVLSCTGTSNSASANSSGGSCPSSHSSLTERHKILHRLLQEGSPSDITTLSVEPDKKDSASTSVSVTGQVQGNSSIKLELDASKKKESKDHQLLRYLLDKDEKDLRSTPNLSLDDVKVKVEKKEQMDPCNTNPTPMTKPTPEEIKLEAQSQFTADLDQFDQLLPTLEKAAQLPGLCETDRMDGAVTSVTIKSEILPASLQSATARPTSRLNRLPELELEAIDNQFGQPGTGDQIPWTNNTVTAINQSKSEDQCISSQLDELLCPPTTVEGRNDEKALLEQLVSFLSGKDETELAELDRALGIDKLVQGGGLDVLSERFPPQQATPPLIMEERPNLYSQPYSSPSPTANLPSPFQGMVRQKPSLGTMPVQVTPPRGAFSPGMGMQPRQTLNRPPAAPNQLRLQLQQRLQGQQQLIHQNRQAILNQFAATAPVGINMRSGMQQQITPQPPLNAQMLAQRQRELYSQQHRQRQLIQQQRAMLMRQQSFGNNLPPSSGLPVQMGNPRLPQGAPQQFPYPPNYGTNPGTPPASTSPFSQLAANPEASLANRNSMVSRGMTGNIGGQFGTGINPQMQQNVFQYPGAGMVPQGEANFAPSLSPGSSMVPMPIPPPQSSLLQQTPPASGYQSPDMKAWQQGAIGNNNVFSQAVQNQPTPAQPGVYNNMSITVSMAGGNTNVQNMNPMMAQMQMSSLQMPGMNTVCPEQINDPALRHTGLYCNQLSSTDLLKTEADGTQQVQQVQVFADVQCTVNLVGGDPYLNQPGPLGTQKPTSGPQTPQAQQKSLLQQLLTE
# Nuclear receptor coactivator 3 (Homo sapiens), sequence (Q9Y6Q9 whole entry, looked up, the tested form may be a part): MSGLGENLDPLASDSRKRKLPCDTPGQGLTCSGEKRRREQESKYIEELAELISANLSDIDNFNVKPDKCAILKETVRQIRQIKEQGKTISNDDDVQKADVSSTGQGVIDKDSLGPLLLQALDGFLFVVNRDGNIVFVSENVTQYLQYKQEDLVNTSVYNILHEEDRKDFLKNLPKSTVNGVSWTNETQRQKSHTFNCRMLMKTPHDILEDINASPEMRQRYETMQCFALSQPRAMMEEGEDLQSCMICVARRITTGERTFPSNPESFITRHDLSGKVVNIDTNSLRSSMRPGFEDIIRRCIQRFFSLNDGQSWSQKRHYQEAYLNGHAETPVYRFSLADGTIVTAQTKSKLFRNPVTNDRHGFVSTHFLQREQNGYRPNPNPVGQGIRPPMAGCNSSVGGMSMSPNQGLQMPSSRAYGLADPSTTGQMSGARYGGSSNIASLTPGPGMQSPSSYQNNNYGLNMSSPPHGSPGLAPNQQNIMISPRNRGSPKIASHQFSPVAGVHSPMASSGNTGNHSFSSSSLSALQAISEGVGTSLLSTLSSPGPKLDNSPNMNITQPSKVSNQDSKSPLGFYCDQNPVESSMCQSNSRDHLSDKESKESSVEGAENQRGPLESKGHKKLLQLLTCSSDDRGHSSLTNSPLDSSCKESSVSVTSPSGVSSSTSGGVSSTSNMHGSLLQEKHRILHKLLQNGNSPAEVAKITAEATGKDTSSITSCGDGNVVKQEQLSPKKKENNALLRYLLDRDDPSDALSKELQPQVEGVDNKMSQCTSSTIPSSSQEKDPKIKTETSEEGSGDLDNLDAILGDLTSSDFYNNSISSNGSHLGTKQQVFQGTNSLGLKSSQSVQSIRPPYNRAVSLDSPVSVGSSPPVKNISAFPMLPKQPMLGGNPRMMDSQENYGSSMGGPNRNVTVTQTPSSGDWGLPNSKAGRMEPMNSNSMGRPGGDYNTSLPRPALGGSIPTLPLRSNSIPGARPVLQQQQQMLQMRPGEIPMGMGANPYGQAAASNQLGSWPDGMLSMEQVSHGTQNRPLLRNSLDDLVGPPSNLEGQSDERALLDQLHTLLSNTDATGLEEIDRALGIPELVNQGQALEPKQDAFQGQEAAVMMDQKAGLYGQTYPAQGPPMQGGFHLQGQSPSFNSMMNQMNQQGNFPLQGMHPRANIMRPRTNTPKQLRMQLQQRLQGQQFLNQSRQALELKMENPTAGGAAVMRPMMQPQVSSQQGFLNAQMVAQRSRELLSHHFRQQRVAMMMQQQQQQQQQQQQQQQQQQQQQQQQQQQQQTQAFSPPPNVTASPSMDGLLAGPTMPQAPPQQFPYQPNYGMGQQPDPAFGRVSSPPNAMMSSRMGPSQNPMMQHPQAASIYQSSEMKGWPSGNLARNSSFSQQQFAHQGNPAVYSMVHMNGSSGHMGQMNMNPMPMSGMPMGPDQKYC
SMILES,inhibition [1],inhibition [2],inhibition [3],inhibition [4],inhibition [5],inhibition [6]
Cc1nc2sc(C(N)=O)c(N)c2c2c1CCCC2,79.4% (active),47.5% (active),69% (active),51% (active),6.77%,61.5% (active)
CC1CCc2nc(NC(=O)C3COc4ccccc4O3)sc2C1 (configuration not stated),9.01%,-11.5%,-134%,-51.9%,-16.9%,36.4%
CNc1ccc2ncc(-c3cccc(C(=O)N(C)C)c3)n2n1,72.2% (active),62.2% (active),72.4% (active),60.8% (active),-12.3%,42.7%
Cc1nnc(SCC(=O)N2CCC(c3noc4ccc(F)cc34)CC2)s1,85.1% (active),48.4% (active),69.4% (active),45.1% (active),6.59%,44.8%
Oc1ccc(N=Nc2ccc3c(c2)OCCO3)c2cccnc12,19.8%,-38.3%,4.34%,-39.5%,-16.8%,-7.52%
CN(C)C(=O)c1cccc(-c2cnc3sc(NCc4ccc5c(c4)OCO5)nn23)c1,53.2% (active),35.7% (active),51.8% (active),33.7% (active),8.86%,62.2% (active)
CCOc1ccc(/C=C2\SC(=S)N(CCC(=O)O)C2=O)cc1,29%,-33.1%,39.5%,-38.8%,-7.9%,84.6% (active)
CCN(CC)c1ccc(/C=N/NC(=O)c2nnn(-c3nonc3N)c2C(C)C)c(O)c1,77.3% (active),72.6% (active),68.7% (active),65.5% (active),-10.2%,29.9%
Nc1ccc(-c2nc3c(Cl)cc(N)cc3[nH]2)cc1,18.7%,-18.4%,-18.9%,-17.4%,28.1%,71.7% (active)
O=S(=O)(Nc1cc(Sc2ncn[nH]2)c(O)c2ccccc12)c1ccccc1,12.9%,13.9%,-20.2%,4.9%,16.2%,12.2%
COc1ccc(-n2c(C)c([N+](=O)[O-])c3ccc(O)c(CN(C)C)c32)cc1,84.5% (active),61.8% (active),73.1% (active),61.4% (active),24.3%,52% (active)
Oc1ccc(Nc2ncnc3scc(-c4ccccc4)c23)cc1,38.6%,35.8% (active),41%,31.3% (active),-10.2%,57.6% (active)
COc1ccc(C2=Nn3c(nnc3-c3ccncc3)SC2)cc1,65.2% (active),48.6% (active),57.8% (active),37% (active),12.8%,39.8%
COc1ccc(-n2c(C)c([N+](=O)[O-])c3ccc(O)c(CN4CCCCC4)c32)cc1,47.4% (active),30.5% (active),54.9% (active),39.5% (active),4.57%,48.4% (active)
Cn1c(/C=C/c2cccc([N+](=O)[O-])c2)c([N+](=O)[O-])c(=O)n(C)c1=O,37.6%,41.4% (active),32.5%,40.8% (active),7.43%,25.7%
CC1=C(C(=O)OCc2ccc3c(c2)OCO3)C(c2cccc([N+](=O)[O-])c2)NC(=O)N1 (configuration not stated),64.6% (active),42.2% (active),65.7% (active),37.3% (active),-0.72%,51.9% (active)
CCc1c(C)nc2ccc(Br)cc2c1SCCC#N,58.4% (active),44.3% (active),66.9% (active),33.5% (active),9.39%,34.7%
Cc1ccc(-c2csc(=Nc3cccnc3)n2CCCn2ccnc2)cc1C,71% (active),51.5% (active),66.7% (active),45.6% (active),-0.44%,56.8% (active)
c1ccc2c(-c3ccc4nncn4c3)cncc2c1,79% (active),54.1% (active),65.9% (active),56.4% (active),-5.43%,46.3%
O=C(N/N=C/c1cc(Br)ccc1O)C(c1ccncc1)N1CCOCC1 (configuration not stated),19.3%,20.1%,19.4%,10.6%,11.5%,10.1%
Cc1nc2cc(N3CCN(C)CC3)c(NC(=O)Cc3ccccc3)cc2c(=O)n1Cc1ccccc1,17.6%,10.3%,-11.5%,-3.19%,4.08%,34.5%

SMILES,inhibition [1],inhibition [2],inhibition [3],inhibition [4],inhibition [5],inhibition [6]
O=C(N/N=C/c1cc([N+](=O)[O-])ccc1O)NC12CC3CC(CC(C3)C1)C2,19%,15.1%,-3.01%,10.3%,-0.05%,42.3%
Cc1c(CC(=O)NCCCC(=O)O)c(=O)oc2cc3c(cc12)CCC(C)(C)O3,35.8%,17.2%,15.6%,15.5%,58.8% (active),60.9% (active)
O=C(c1cncc(Br)c1)N1CCc2ccccc2C1,46.3% (active),33.3% (active),46.3%,29.3% (active),1.4%,15.9%
Cc1ccc(/C=C2\SC(=S)N(CCCC(=O)NC3CCCC3)C2=O)cc1,55.2% (active),14.5%,41.5%,14.4%,79.5% (active),89.4% (active)
Brc1cccc(CSc2nnc(-c3ccncc3)o2)c1,45.8% (active),35.2% (active),44.4%,26.9% (active),0.08%,27.6%
COc1ccc(-c2cc(=O)oc3cc(OC(=O)C4CCCCC4)c(Cl)cc23)cc1,59.4% (active),38.7% (active),56% (active),41.2% (active),-4.78%,37.4%
CC(C)(C)c1ccc(C(=O)NCCOc2ccccc2F)cc1,10.1%,-2.97%,-61%,-47.6%,-20.4%,47.8% (active)
Brc1ccc2ncnc(Nc3ccc(N4CCOCC4)cc3)c2c1,57.9% (active),31.9% (active),59.7% (active),35.3% (active),-2.24%,39.9%
COC(=O)c1cccc2c1-c1ccccc1/C2=N/O,50.9% (active),24.4%,34.5%,25.2%,21.1%,42.4%
CCCCN1C=CC(=C2C(=O)c3ccccc3C2=O)C=C1,41.5%,23.1%,-41.3%,14.1%,51% (active),73.1% (active)
CC(C)(C)c1ccc(Oc2ccc(N)cn2)cc1,39.6%,20.4%,2.49%,18.6%,69% (active),88.9% (active)
O=[N+]([O-])c1ccc2ncnc(Nc3ccc4c(c3)OCCO4)c2c1,57.9% (active),44.4% (active),59.8% (active),33.3% (active),3.91%,28.4%
C=CCN(CC=C)c1ncnc2[nH]ncc12,71.4% (active),50.9% (active),53.9% (active),45.2% (active),-8.17%,34.4%
COc1ccc(-c2cc(=O)oc3c(C)c(O)ccc23)cc1,49.4% (active),39.7% (active),50.3% (active),26.4% (active),-7.99%,23.3%
CC(C)(C)C(=O)Nc1ccc(N=Nc2ccccc2)cc1,69.1% (active),28.6%,-19.6%,-23.9%,54.7% (active),66% (active)
Nc1ncccc1C(=O)OCC(=O)N1CCN(S(=O)(=O)c2ccc(Cl)cc2)CC1,32.3%,22.3%,23.2%,20.6%,-4.99%,25.8%
Nc1ncc([N+](=O)[O-])c(N2CCCCCC2)n1,76.5% (active),50.2% (active),67.5% (active),51.2% (active),4.49%,57.3% (active)
S=C(c1ccc(-c2ccccc2)cc1)N1CCOCC1,9.3%,4.1%,33.3%,-6.87%,10.2%,79.1% (active)
OCCN1CCN(c2ncnc3ccc(Br)cc23)CC1,68.8% (active),41.1% (active),65.8% (active),44.5% (active),2.48%,36%
CCOc1cc(CNc2ccc3c(c2)OCCO3)cc(Br)c1OCC,25.4%,20.9%,-11.6%,20.8%,-27.7%,-1.58%
c1csc(C2=Nn3c(nnc3-c3ccncc3)SC2)c1,72.9% (active),58.1% (active),67.9% (active),50.8% (active),29.6%,62.6% (active)
